From PubChem BioAssay AID1159580 (chemical genetic matrix, 2015)
Where “and” joins values, the source holds several entries; their conditions need not be identical. Identical values can stand only once. In all, about 5,500 compounds went through this assay and about 2,000 (36%) were called active. Another 18% or so got no clear call; they are omitted. Cut-off read from the data, not from the text of the source: active = normalized growth mostly below about 0.91 (no sharp cut-off); inconclusive = no clear call, values can overlap the other calls; inactive = mostly above about 0.92. The list shows a part of the results.

Experiment: chemical genetic growth profiling, strain panel (AID 1159580);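 note: tested at 20 µM; growth read once vehicle control cultures reached saturation at 30 °C; 1 = growth at the plate median or of vehicle wells; lower values mean less growth of the strain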
Conditions: growth OD

Measured: normalized growth

Cn1c(=O)[nH]c2ncn(C)c2c1=O
inactive: S. cerevisiae deletion strains, locus YJR043C, strain POL32, active compounds read low 1.02 | S. cerevisiae deletion strains, locus YJR075W, strain HOC1, active compounds read low 1.01 and 1 | S. cerevisiae deletion strains, locus YKL009W, strain mrt4, active compounds read low 1.03 | S. cerevisiae deletion strains, locus YKL068W, active compounds read low 0.988 | S. cerevisiae deletion strains, locus YKL085W, strain MDH1 (second series), active compounds read low 0.993 | S. cerevisiae deletion strains, locus YKL085W, strain MDH1, active compounds read low 0.993 | S. cerevisiae deletion strains, locus YKL160W, strain elf1, active compounds read low 1.02 | S. cerevisiae deletion strains, locus YKL190W, strain CNB1, active compounds read low 1.01 | S. cerevisiae deletion strains, locus YKR001C, strain vps1, active compounds read low 0.997 | S. cerevisiae deletion strains, locus YKR026C, strain gcn3, active compounds read low 0.964 | S. cerevisiae deletion strains, locus YKR091W, strain srl3, active compounds read low 0.98 | S. cerevisiae deletion strains, locus YLL001W, strain dnm1, active compounds read low 0.988 | S. cerevisiae deletion strains, locus YLL026W, active compounds read low 0.989 | S. cerevisiae deletion strains, locus YLL041C, strain sdh2, active compounds read low 0.978 | S. cerevisiae deletion strains, locus YLR027C, strain aat2, active compounds read low 1 | S. cerevisiae deletion strains, locus YLR039C, strain RIC1, active compounds read low 1.02 | S. cerevisiae deletion strains, locus YLR058C, strain SHM2, active compounds read low 1.01 | S. cerevisiae deletion strains, locus YLR102C, strain apc9, active compounds read low 0.995 | S. cerevisiae deletion strains, locus YLR221C, strain rsa3, active compounds read low 0.943 | S. cerevisiae deletion strains, locus YLR258W, strain gsy2, active compounds read low 0.993 | S. cerevisiae deletion strains, locus YLR262C, strain YPT6 (second series), active compounds read low 0.983 | S. cerevisiae deletion strains, locus YLR262C, strain YPT6, active compounds read low 1.03 | S. cerevisiae deletion strains, locus YLR268W, strain sec22, active compounds read low 0.988 | S. cerevisiae deletion strains, locus YLR320W, strain mms22, active compounds read low 0.97 | S. cerevisiae deletion strains, locus YLR330W, strain CHS5, active compounds read low 1.01 | S. cerevisiae deletion strains, locus YLR342W, strain FKS1 (second series), active compounds read low 1.03 | S. cerevisiae deletion strains, locus YLR342W, strain FKS1, active compounds read low 0.975 | S. cerevisiae deletion strains, locus YLR357W, strain rsc2, active compounds read low 0.97 | S. cerevisiae deletion strains, locus YLR370C, strain arc18, active compounds read low 0.966 | S. cerevisiae deletion strains, locus YLR371W, strain rom2, active compounds read low 0.986 | S. cerevisiae deletion strains, locus YLR384C, strain iki3, active compounds read low 0.97 | S. cerevisiae deletion strains, locus YLR418C, strain cdc73, active compounds read low 1 | S. cerevisiae deletion strains, locus YML016C, strain PPZ1, active compounds read low 1.01 | S. cerevisiae deletion strains, locus YML032C, strain rad52, active compounds read low 0.995 | S. cerevisiae deletion strains, locus YML120C, strain ndi1, active compounds read low 0.995 | S. cerevisiae deletion strains, locus YML124C, strain tub3, active compounds read low 0.993 | S. cerevisiae deletion strains, locus YMR058W, strain fet3, active compounds read low 0.981 | S. cerevisiae deletion strains, locus YMR078C, strain ctf18, active compounds read low 0.984 | S. cerevisiae deletion strains, locus YMR125W, strain sto1, active compounds read low 0.987 | S. cerevisiae deletion strains, locus YMR129W, active compounds read low 0.984 | S. cerevisiae deletion strains, locus YMR205C, strain PFK2, active compounds read low 0.995 | S. cerevisiae deletion strains, locus YMR223W, strain ubp8, active compounds read low 1.01 | S. cerevisiae deletion strains, locus YMR231W, strain pep5, active compounds read low 0.961 | S. cerevisiae deletion strains, locus YMR263W, strain SAP30, active compounds read low 1.01 and 0.996 | S. cerevisiae deletion strains, locus YMR307W, strain GAS1, active compounds read low 1.06 and 0.981 | S. cerevisiae deletion strains, locus YNL067W, strain RPL9B, active compounds read low 1.01 | S. cerevisiae deletion strains, locus YNL071W, strain lat1, active compounds read low 0.974 | S. cerevisiae deletion strains, locus YNL128W, strain TEP1, active compounds read low 1.02 | S. cerevisiae deletion strains, locus YNL153C, strain GIM3, active compounds read low 1.01 and 0.984 | S. cerevisiae deletion strains, locus YNL175C, strain NOP13, active compounds read low 0.997 | S. cerevisiae deletion strains, locus YNL197C, strain WHI3, active compounds read low 0.995 | S. cerevisiae deletion strains, locus YNL209W, strain ssb2, active compounds read low 0.99 | S. cerevisiae deletion strains, locus YNL224C, strain SQS1, active compounds read low 0.99 | S. cerevisiae deletion strains, locus YNL233W, strain BNI4, active compounds read low 1.01 | S. cerevisiae deletion strains, locus YNL250W, strain rad50, active compounds read low 0.994 | S. cerevisiae deletion strains, locus YNL271C, strain bni1, active compounds read low 0.993 | S. cerevisiae deletion strains, locus YNL298W, strain CLA4, active compounds read low 1 | S. cerevisiae deletion strains, locus YNL307C, strain MCK1, active compounds read low 1.01 | S. cerevisiae deletion strains, locus YNL322C, strain KRE1 (second series), active compounds read low 0.989 | S. cerevisiae deletion strains, locus YNL322C, strain KRE1, active compounds read low 1 and 1.01 | S. cerevisiae deletion strains, locus YNR049C, strain mso1, active compounds read low 0.974 | S. cerevisiae deletion strains, locus YNR052C, strain pop2, active compounds read low 0.992 | S. cerevisiae deletion strains, locus YOL006C, strain TOP1, active compounds read low 1.04 | S. cerevisiae deletion strains, locus YOL012C, strain htz1 0.946 | S. cerevisiae deletion strains, locus YOL147C, strain pex11, active compounds read low 0.988 | S. cerevisiae deletion strains, locus YOR001W, strain rrp6, active compounds read low 0.925 | S. cerevisiae deletion strains, locus YOR061W, strain CKA2, active compounds read low 1.01 | S. cerevisiae deletion strains, locus YOR069W, strain VPS5, active compounds read low 1.01 | S. cerevisiae deletion strains, locus YOR070C, strain gyp1, active compounds read low 0.985 | S. cerevisiae deletion strains, locus YOR080W, strain dia2, active compounds read low 0.977 | S. cerevisiae deletion strains, locus YOR083W, strain WHI5 (second series), active compounds read low 1.02 | S. cerevisiae deletion strains, locus YOR083W, strain WHI5, active compounds read low 1.03 | S. cerevisiae deletion strains, locus YOR106W, strain vam3, active compounds read low 1.01 | S. cerevisiae deletion strains, locus YOR136W, strain idh2, active compounds read low 0.995 | S. cerevisiae deletion strains, locus YOR144C, strain elg1, active compounds read low 0.98 | S. cerevisiae deletion strains, locus YOR184W, strain ser1, active compounds read low 0.991 | S. cerevisiae deletion strains, locus YOR265W, strain rbl2, active compounds read low 0.974 | S. cerevisiae deletion strains, locus YOR270C, strain vph1, active compounds read low 0.971 | S. cerevisiae deletion strains, locus YOR290C, strain snf2, active compounds read low 1.01 | S. cerevisiae deletion strains, locus YOR316C, strain cot1, active compounds read low 0.987 | S. cerevisiae deletion strains, locus YPL051W, strain arl3, active compounds read low 0.982 | S. cerevisiae deletion strains, locus YPL055C, strain LGE1, active compounds read low 1.04 | S. cerevisiae deletion strains, locus YPL078C, strain atp4, active compounds read low 1.01 | S. cerevisiae deletion strains, locus YPL106C, strain sse1, active compounds read low 0.984 | S. cerevisiae deletion strains, locus YPL240C, strain hsp82, active compounds read low 0.971 | S. cerevisiae deletion strains, locus YPL241C, strain CIN2, active compounds read low 1.01 | S. cerevisiae deletion strains, locus YPR119W, strain clb2, active compounds read low 0.983 | S. cerevisiae deletion strains, locus YPR141C, strain kar3, active compounds read low 0.987 | S. cerevisiae deletion strains, locus YPR163C, strain tif3, active compounds read low 0.977 | S. cerevisiae deletion strains, locus YPR167C, strain met16, active compounds read low 0.994 | S. cerevisiae deletion strains, strain wtn01, active compounds read low 0.992 | S. cerevisiae strains, strain wild type, active compounds read low 1
active: S. cerevisiae deletion strains, locus YNL248C, strain rpa49, active compounds read low 0.874
